Results published in PubChem BioAssay (NCI).
Compounds without any hit were thinned out: in the full panel of roughly 83,000, 20% have a hit.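 48-hour exposure, single concentration, 96-well plates; percent growth endpoint where 0 means no net growth. Active: below 10.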 A number with no mark means an inactive call. Activity calls are given as the source filed them.

These compounds were tested on HS 578T breast (assay: NCI-60 one-dose screen, 48 h (100 = growth as untreated, 0 = no growth, -100 = all killed)). Conditions: 10 µM.
In the case of `O=C(COc1ccc(-c2nc3ccccc3[nH]2)cc1)N=Nc1c(O)[nH]c2ccccc12`, the growth is reported as 103%.
Work on `C[C@]12CC[C@H]3[C@@H](CC=C4C[C@@H](O)CC[C@@]43C)[C@@H]1CC[C@@H]2C(=O)C/C=N/O` yielded a growth of 92.5%.
For `COc1ccc(N2CCN(c3nc(-c4ccccc4)c(C#N)c(=O)[nH]3)CC2)cc1`, the growth was 112%.
`CCCCCCCCCCCC(=O)NCCCN(C)C` was tested, and the growth was 106%.
In the case of `COc1cccc(-c2nnc(COc3ccc(-c4nc5ccccc5[nH]4)cc3OC)o2)c1`, the growth is reported as 102%.
In the case of `N/C(=N\O)c1cn(C2OC(CO)C(O)C2O)c2ncnc(N)c12` (stereo unspecified), the growth is reported as -5.15% (active).
`Nc1ccc(C2=CC(c3ccc(Cl)cc3)N3C=CSC3=N2)cc1` (stereo unspecified) was tested, and the growth was 16.8%.
`O=[N+]([O-])c1cc2ncccc2c2ncccc12` was tested, and the growth was 104%.
With `O=C(CCc1ccccc1)N1CCN(C(=O)CCc2ccccc2)CC1` the growth was 100%.
Work on `COc1ccc(CCc2nc3cc(-c4c(C)noc4C)ccc3n2CCN2CCOCC2)cc1` yielded a growth of 50.2%.
Compound `CCOC(=O)C(=O)Cc1cccnn1` has a growth of 133%.
With `FC(F)(F)c1ccc(-c2nc(-c3nc4cc(Cl)c(Cl)cc4[nH]3)c3ccccn23)cc1` the growth was 3.78% (active).
`COc1cc(CSc2nc3ccc(C)cc3c(=O)n2-c2ccccc2)cc(OC)c1OC` gave a growth of 28.2%.
In the case of `CC(C)C[C@H](NC(=O)Cn1ccc2ccccc2c1=O)B(O)O`, the growth is reported as 90%.
In the case of `CCCCC(=O)N(c1ccc(Nc2c3ccccc3nc3cc([N+](=O)[O-])ccc23)cc1)S(C)(=O)=O`, the growth is reported as 88.3%.
For `N#Cc1ncc(-c2cc(F)ccc2F)c(NC2CCCCCC2)n1`, the growth was 58.2%.
`Cc1nnc2c3nnc(-c4ccc(Cl)cc4)n3c3ccccc3n12` was tested, and the growth was 97.9%.
`O=CNc1c(Cl)cc2c(c1Cl)Cc1cc([N+](=O)[O-])ccc1-2` gave a growth of 75.3%.
For `O=C(Nc1ccc(OS(=O)(=O)Cc2ccccc2)cc1)C12CC3CC(CC(C3)C1)C2`, the growth was 98.7%.
`COc1cc(CSc2nc3ccc(C)cc3c(=O)n2Cc2ccccc2)cc(OC)c1OC` showed a growth of 20.7%.
For `CC(=O)[C@H]1CC[C@H]2[C@@H]3CC[C@@H]4CC=C(C=O)C[C@]4(C)[C@H]3CC[C@]12C`, the growth was 106%.
`O=[N+]([O-])c1ccc(Br)o1` showed a growth of 113%.
`CCc1nn2c(-c3cc(OC)c(OC)c(OC)c3)c(-c3cc(OC)c(OC)c(OC)c3)nc2s1` was tested, and the growth was 37.1%.
In the case of `N#Cc1c2c([nH]c(=O)c1C(N)=O)CCCCC2`, the growth is reported as 91.4%.
In the case of `COC(=O)[C@]12CC[C@@H](C)[C@H](C)[C@@H]1C1=CC[C@@H]3[C@@]4(C)CC(=O)[C@H](O)[C@@]5(C)COC(=C45)C[C@@]3(C)[C@]1(C)CC2`, the growth is reported as -5.08% (active).
With `C=CCNCCCN1C(=O)c2ccc3c4c(ccc(c24)C1=O)C(=O)N(CCCNCC=C)C3=O` the growth was -41.3% (active).
For `COc1ccc(Cn2cc3c(c2-c2cc(OC)c(OC)c(OC)c2)CCc2cnoc2-3)cc1N`, the growth was 10.4%.
`Cc1ccc2nc(-c3ccc(OCC(=O)N=Nc4c(O)[nH]c5ccccc45)cc3)[nH]c2c1` was tested, and the growth was 91.5%.
`COc1cc(OC)cc(-c2n/c(=C\c3c(O)[nH]c4ccc(OC)cc34)cc3c2=Nc2ccccc2-3)c1` showed a growth of 95.3%.
`O=c1ccc2nc(-c3ccccc3)nn(-c3ccccc3)c-2c1` showed a growth of 75.9%.
`NS(=O)(=O)c1ccc(N2N=C(c3ccc(-c4ccccc4)cc3)CC2c2ccc(Cl)cc2)cc1` (stereo unspecified) was tested, and the growth was 88.6%.
For `O=C(NC1CCCC1)c1ccc(N2CCC(NCc3cccc(C(F)(F)F)c3)CC2)cc1`, the growth was 96.1%.
For `COc1cc(OC)cc(-c2ccc(-c3ccc(C(=N)N)cn3)o2)c1`, the growth was -11.6% (active).
`COc1ccc(-c2oncc2-c2cc(OC)c3c(c2)OCO3)cc1` was tested, and the growth was 4.09% (active).
In the case of `COc1cc2ccnc(C=O)c2cc1OC`, the growth is reported as 93.4%.
For `N#Cc1ccc(-n2cnc(NC(=O)[C@H]3CCN(C#N)C3)c2)cc1`, the growth was 19.2%.
`Oc1ccccc1-c1nnc(Cn2c(Cc3cccc4ccccc34)nc3ccccc32)o1` gave a growth of 99.5%.
For `Fc1ccc(Nc2ccnc(N3CCN(c4ccnc5cc(Cl)ccc45)CC3)n2)cc1`, the growth was 61.4%.

These compounds were tested on NCI/ADR-RES ovarian in the same assay as above. Conditions: 10 µM.
Compound `O=C(COc1ccc(-c2nc3ccccc3[nH]2)cc1)N=Nc1c(O)[nH]c2ccccc12` has a growth of 108%.
For `C[C@]12CC[C@H]3[C@@H](CC=C4C[C@@H](O)CC[C@@]43C)[C@@H]1CC[C@@H]2C(=O)C/C=N/O`, the growth was 84.4%.
Compound `COc1ccc(N2CCN(c3nc(-c4ccccc4)c(C#N)c(=O)[nH]3)CC2)cc1` has a growth of 98.9%.
`CCCCCCCCCCCC(=O)NCCCN(C)C` gave a growth of 98.7%.
`COc1cccc(-c2nnc(COc3ccc(-c4nc5ccccc5[nH]4)cc3OC)o2)c1` showed a growth of 89%.
With `N/C(=N\O)c1cn(C2OC(CO)C(O)C2O)c2ncnc(N)c12` (stereo unspecified) the growth was 4.77% (active).
Compound `Nc1ccc(C2=CC(c3ccc(Cl)cc3)N3C=CSC3=N2)cc1` (stereo unspecified) has a growth of 31.6%.
`O=[N+]([O-])c1cc2ncccc2c2ncccc12` was tested, and the growth was 75.1%.
Work on `O=C(CCc1ccccc1)N1CCN(C(=O)CCc2ccccc2)CC1` yielded a growth of 108%.
For `COc1ccc(CCc2nc3cc(-c4c(C)noc4C)ccc3n2CCN2CCOCC2)cc1`, the growth was 57.1%.
`CCOC(=O)C(=O)Cc1cccnn1` showed a growth of 104%.
With `FC(F)(F)c1ccc(-c2nc(-c3nc4cc(Cl)c(Cl)cc4[nH]3)c3ccccn23)cc1` the growth was 63.5%.
With `COc1cc(CSc2nc3ccc(C)cc3c(=O)n2-c2ccccc2)cc(OC)c1OC` the growth was 17.8%.
Work on `CC(C)C[C@H](NC(=O)Cn1ccc2ccccc2c1=O)B(O)O` yielded a growth of 103%.
`CCCCC(=O)N(c1ccc(Nc2c3ccccc3nc3cc([N+](=O)[O-])ccc23)cc1)S(C)(=O)=O` showed a growth of 101%.
`N#Cc1ncc(-c2cc(F)ccc2F)c(NC2CCCCCC2)n1` was tested, and the growth was 91.2%.
`Cc1nnc2c3nnc(-c4ccc(Cl)cc4)n3c3ccccc3n12` showed a growth of 107%.
`O=CNc1c(Cl)cc2c(c1Cl)Cc1cc([N+](=O)[O-])ccc1-2` gave a growth of 57.4%.
For `O=C(Nc1ccc(OS(=O)(=O)Cc2ccccc2)cc1)C12CC3CC(CC(C3)C1)C2`, the growth was 84.4%.
In the case of `COc1cc(CSc2nc3ccc(C)cc3c(=O)n2Cc2ccccc2)cc(OC)c1OC`, the growth is reported as 12.7%.
Work on `CC(=O)[C@H]1CC[C@H]2[C@@H]3CC[C@@H]4CC=C(C=O)C[C@]4(C)[C@H]3CC[C@]12C` yielded a growth of 87.5%.
`O=[N+]([O-])c1ccc(Br)o1` was tested, and the growth was 99.5%.
`CCc1nn2c(-c3cc(OC)c(OC)c(OC)c3)c(-c3cc(OC)c(OC)c(OC)c3)nc2s1` showed a growth of 81.7%.
Work on `N#Cc1c2c([nH]c(=O)c1C(N)=O)CCCCC2` yielded a growth of 111%.
In the case of `COC(=O)[C@]12CC[C@@H](C)[C@H](C)[C@@H]1C1=CC[C@@H]3[C@@]4(C)CC(=O)[C@H](O)[C@@]5(C)COC(=C45)C[C@@]3(C)[C@]1(C)CC2`, the growth is reported as -59.7% (active).
In the case of `C=CCNCCCN1C(=O)c2ccc3c4c(ccc(c24)C1=O)C(=O)N(CCCNCC=C)C3=O`, the growth is reported as -7.11% (active).
For `COc1ccc(Cn2cc3c(c2-c2cc(OC)c(OC)c(OC)c2)CCc2cnoc2-3)cc1N`, the growth was 6.71% (active).
Work on `Cc1ccc2nc(-c3ccc(OCC(=O)N=Nc4c(O)[nH]c5ccccc45)cc3)[nH]c2c1` yielded a growth of 89.9%.
In the case of `COc1cc(OC)cc(-c2n/c(=C\c3c(O)[nH]c4ccc(OC)cc34)cc3c2=Nc2ccccc2-3)c1`, the growth is reported as 69.4%.
In the case of `O=c1ccc2nc(-c3ccccc3)nn(-c3ccccc3)c-2c1`, the growth is reported as 96.2%.
For `NS(=O)(=O)c1ccc(N2N=C(c3ccc(-c4ccccc4)cc3)CC2c2ccc(Cl)cc2)cc1` (stereo unspecified), the growth was 84.5%.
`O=C(NC1CCCC1)c1ccc(N2CCC(NCc3cccc(C(F)(F)F)c3)CC2)cc1` showed a growth of 88.3%.
Work on `COc1cc(OC)cc(-c2ccc(-c3ccc(C(=N)N)cn3)o2)c1` yielded a growth of 74.5%.
Work on `COc1ccc(-c2oncc2-c2cc(OC)c3c(c2)OCO3)cc1` yielded a growth of 18.5%.
Work on `COc1cc2ccnc(C=O)c2cc1OC` yielded a growth of 54.4%.
With `N#Cc1ccc(-n2cnc(NC(=O)[C@H]3CCN(C#N)C3)c2)cc1` the growth was 36.6%.
For `Oc1ccccc1-c1nnc(Cn2c(Cc3cccc4ccccc34)nc3ccccc32)o1`, the growth was 93.8%.
`Fc1ccc(Nc2ccnc(N3CCN(c4ccnc5cc(Cl)ccc45)CC3)n2)cc1` was tested, and the growth was 44.1%.
